Records with an inconclusive call do not appear. A number with no mark means an inactive call. Active and inactive are the calls of the source. Unless noted, the call rests on the fitted dose curve; in most records, active means well fitted curve in the direction sought with a large enough effect in the repeat runs; inconclusive means weak or mixed curves; inactive means no such curve, though single readings can be large; an effect the other way counts as inactive or inconclusive.

This note sets out measurements from PubChem BioAssay (Tox21).

Assay [1] is described as follows: qHTS assay to identify small molecule antagonists of the thyroid receptor (TR) signaling pathway (AID 743065). Further: nearly all actives have a fitted effect of over 55% in size. Further: potency means the concentration at half of the fitted maximal effect. The essentials: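 GH3.TRE-Luc rat pituitary cells carrying two TR response elements driving luciferase were plated for 4 h, given compound plus 1 nM T3 (final), and incubated 23.5 h at 37 C. ONE-Glo luminescence measured reporter inhibition; CellTiter-Fluor fluorescence tracked cytotoxicity.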

In assay [2] the test system is thyroid hormone receptor (rat, GH3 cells). Briefly: qHTS assay to identify small molecule agonists of the thyroid receptor (TR) signaling pathway (AID 743066; calls by dose curve). (In general: qHTS replaces the single test concentration by a dilution series.)
Assay [3] is described as follows: qHTS assay to identify small molecule antagonists of the estrogen receptor alpha (ER-alpha) signaling pathway - cell viability counter screen (AID 743074; calls by dose curve; further: nearly all actives have a fitted effect of over 45% in size).
The nature of assay [4]: qHTS assay to identify small molecule antagonists of the estrogen receptor alpha (ER-alpha) signaling pathway using the BG1 cell line - cell viability counter screen (AID 743081).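 Further: compound given together with 17beta-estradiol as the ER stimulus; series mostly up to about 70 µM; nearly all actives have a fitted effect of over 45% in size.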
The target of a further assay is Aromatase (Homo sapiens) (UniProt P11511). Description: qHTS assay to identify aromatase inhibitors (AID 743083). Further: series mostly up to about 70 µM; nearly all actives have a fitted effect of over 55% in size.
For assay [5], the target named is Estrogen receptor (Homo sapiens) (UniProt P03372). Description: qHTS assay to identify small molecule antagonists of the estrogen receptor alpha (ER-alpha) signaling pathway (AID 743069; active means well fitted curve in the direction sought with a large enough effect in the signal ratio in the repeat runs, not every such curve was filed as active; the % refers to the signal ratio). The essentials: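 HEK293 cells stably carrying an ER-alpha-UAS-bla beta-lactamase reporter were pre-cultured overnight in 2% charcoal-stripped FBS medium. Test compounds in DMSO were added together with 17beta-estradiol for 18 hr at 37C. Read-out was fluorescence after 2 hr with LiveBLAzer B/G FRET substrate at room temperature.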

Assay [6] shares this target. Briefly: qHTS assay to identify small molecule agonists of the estrogen receptor alpha (ER-alpha) signaling pathway (AID 743075; calls by dose curve).
Assay [7] shares this target. Description: qHTS assay to identify small molecule agonists of the estrogen receptor alpha (ER-alpha) signaling pathway using the BG1 cell line (AID 743079). Further: nearly all actives have a fitted effect of over 20% in size. Further: potency means the concentration at half of the fitted maximal effect.
A short description of assay [8]: qHTS assay to identify small molecule antagonists of the estrogen receptor alpha (ER-alpha) signaling pathway using the BG1 cell line (AID 743080; calls by dose curve; further: nearly all actives have a fitted effect of over 25% in size; further: potency means the concentration at half of the fitted maximal effect). In short, it runs like this:
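Antagonist mode: compounds in DMSO were pinned onto BG1-Luc-4E2 cells alongside 17beta-estradiol agonist, incubated 21.5 h, and ERE-driven luciferase measured with ONE-Glo. Cytotoxicity was multiplexed using CellTiter-Fluor fluorescence.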

Chain of Estrogen receptor (Homo sapiens) (P03372 whole entry, looked up): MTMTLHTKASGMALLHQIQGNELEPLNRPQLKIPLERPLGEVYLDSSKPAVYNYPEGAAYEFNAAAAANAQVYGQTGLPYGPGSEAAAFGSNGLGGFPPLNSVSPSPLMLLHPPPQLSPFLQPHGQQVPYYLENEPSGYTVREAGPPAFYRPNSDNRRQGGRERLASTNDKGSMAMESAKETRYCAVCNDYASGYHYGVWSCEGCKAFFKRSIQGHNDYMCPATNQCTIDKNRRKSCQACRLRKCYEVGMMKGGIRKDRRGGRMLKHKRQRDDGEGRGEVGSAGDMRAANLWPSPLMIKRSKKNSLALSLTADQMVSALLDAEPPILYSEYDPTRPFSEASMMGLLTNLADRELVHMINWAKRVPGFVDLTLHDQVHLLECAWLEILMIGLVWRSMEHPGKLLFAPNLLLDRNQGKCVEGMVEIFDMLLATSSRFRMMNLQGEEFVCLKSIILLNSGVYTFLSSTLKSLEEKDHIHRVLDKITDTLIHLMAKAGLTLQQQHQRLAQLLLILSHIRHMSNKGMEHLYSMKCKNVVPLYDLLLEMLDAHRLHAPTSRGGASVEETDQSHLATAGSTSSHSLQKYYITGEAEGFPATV
Chain of Aromatase (Homo sapiens) (P11511 whole entry, looked up): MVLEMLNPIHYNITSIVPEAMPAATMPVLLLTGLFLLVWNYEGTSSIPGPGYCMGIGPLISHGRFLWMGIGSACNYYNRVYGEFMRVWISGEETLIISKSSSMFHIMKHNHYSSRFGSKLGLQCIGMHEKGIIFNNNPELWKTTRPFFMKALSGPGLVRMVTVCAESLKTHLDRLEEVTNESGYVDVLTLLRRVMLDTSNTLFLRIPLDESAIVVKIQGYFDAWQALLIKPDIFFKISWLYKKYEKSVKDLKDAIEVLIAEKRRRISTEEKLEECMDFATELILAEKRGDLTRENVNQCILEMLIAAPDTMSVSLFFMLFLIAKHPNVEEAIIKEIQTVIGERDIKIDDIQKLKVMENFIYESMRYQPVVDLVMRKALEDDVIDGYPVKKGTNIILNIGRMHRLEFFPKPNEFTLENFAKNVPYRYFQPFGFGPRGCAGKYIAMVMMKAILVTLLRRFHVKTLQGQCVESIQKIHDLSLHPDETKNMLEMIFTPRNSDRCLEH

Consider `O=C(O)c1cc(C(=O)O)cc([N+](=O)[O-])c1`, for which the Potency result (in assay [1]; in assay [4]; in the assay with Aromatase (Homo sapiens)) was “inactive” each time. Moreover, the result in assay [2] and in assay [3] was inactive.

On to `COc1cc(C)c(Cc2cnc(N)nc2N)cc1OC`, for which the Potency result (in assay [5]; in assay [6]; in assay [7]; in assay [8]; in assay [4]; with Aromatase (Homo sapiens)) was “inactive” each time. Moreover, the result in assay [3] was inactive.

For the compound `CCC(C)CCCC(C)(C)O` (centres undefined), the Potency entry (in [1]; in assay [4]; with Aromatase (Homo sapiens)) was “inactive” throughout. In addition, the outcome in [2] and in assay [3] was inactive.

For `CC(O)C(C)O` (centres undefined), the Potency entry (in assay [1]; in assay [4]; with Aromatase (Homo sapiens)) was “inactive” throughout. The call in [3] was inactive.

For `O=C(N[C@@H](Cc1ccccc1)[C@@H](O)C(=O)N1C[C@@H](O)[C@@H](O)C1)c1cc2cc(Cl)ccc2[nH]1`, the Potency in assay [1] was 61.1 µM (active). Further, the call in assay [2] and in [3] was inactive. In addition, the Potency result (in assay [6]; in assay [8]; in [4]; in the assay with Aromatase (Homo sapiens)) was “inactive” each time.

Turning to `COc1cccc([C@H](O)C2CCN(CCc3ccc(F)cc3)CC2)c1OC`, the call in assay [2] and in [3] was inactive. Further, the Potency result (in [5]; in [6]; in assay [7]; in assay [8]; in assay [4]; in the assay with Aromatase (Homo sapiens)) was “inactive” throughout.

As for `Cc1c(Cl)cccc1Nc1ccccc1C(=O)O`, the Potency in assay [1] was 13.3 µM (active). The result in [3] was inactive. In addition, the Potency result (in assay [6]; in assay [7]; in assay [8]; in assay [4]; with Aromatase (Homo sapiens)) was “inactive” in each case.

Consider `O=C(O)c1ccc(O)c(O)c1`, for which the Potency result (in assay [1]; in assay [6]; in assay [7]; in assay [8]; in [4]; in the assay with Aromatase (Homo sapiens)) was “inactive” in each case. Besides, the call in [2] and in [3] was inactive.

In the case of `CC1=C(C)C(=O)C(CCCCC#CCCCC#CCO)=C(C)C1=O`, the Potency result in [6] and in assay [4] was “inactive” in each case. The Potency in assay [8] is 15 µM (active).

For `COc1ccc(/C=C/c2cc(OC)cc(=O)o2)cc1`, the result in [2] and in assay [3] was inactive. For the same compound, the Potency entry (in assay [5]; in assay [6]; in assay [4]; with Aromatase (Homo sapiens)) was “inactive” in each case. Moreover, the Potency in [7] was 0.884 µM (active).

Regarding `C[C@H]1C[C@H]2[C@@H]3CCC4=CC(=O)C=C[C@]4(C)[C@@]3(F)[C@@H](O)C[C@]2(C)[C@@]1(O)C(=O)COP(=O)(O)O`, the call in assay [2] and in [3] was inactive. In addition, the Potency entry (in assay [6]; in assay [7]; in [4]; with Aromatase (Homo sapiens)) was “inactive” throughout.

With `Clc1ccccc1-c1nc(-c2ccncc2)no1`, the Potency entry (in [1]; in assay [4]; in the assay with Aromatase (Homo sapiens)) was “inactive” in each case. Further, the outcome in assay [2] and in assay [3] was inactive.

As to `CC(C(=O)O)c1ccc(/C=C2\CCCCC2=O)cc1` (centres undefined), the Potency result (in assay [1]; in [4]; with Aromatase (Homo sapiens)) was “inactive” throughout. Also, the result in assay [2] and in assay [3] was inactive.

In the case of `O=C(O)c1c2ccccc2cc2ccccc12`, the Potency result (in assay [1]; in assay [5]; in assay [6]; in assay [7]; in assay [4]; with Aromatase (Homo sapiens)) was “inactive” each time. In addition, in assay [2], the result was inactive.

`O=C(O)c1cccc(C(=O)O)c1C(=O)O`: the result in assay [2] was inactive. In addition, the Potency result (in [6]; in assay [7]; in assay [8]; in assay [4]; with Aromatase (Homo sapiens)) was “inactive” in each case.

As to `CCCOC(C)=O`, the outcome in assay [2] and in [3] was inactive. Besides, the Potency result (in [6]; in assay [7]; in [8]; in assay [4]; with Aromatase (Homo sapiens)) was “inactive” throughout.

In the case of `COC(=O)Cc1cccc2ccccc12`, the result in [3] was inactive. The Potency result (in assay [6]; in [7]; in assay [8]; in assay [4]; in the assay with Aromatase (Homo sapiens)) was “inactive” each time.

`Cc1c(Nc2ncccc2C(=O)O)cccc1C(F)(F)F`: the result in assay [2] and in assay [3] was inactive. Moreover, the Potency entry in assay [4] was “inactive”.

For the compound `CC(=O)Oc1cccc2c1C(=O)c1c(OC(C)=O)cc(C(=O)O)cc1C2=O`, the Potency result (in [1]; in assay [4]; in the assay with Aromatase (Homo sapiens)) was “inactive” each time. In addition, the call in assay [2] and in assay [3] was inactive.

As for `C[C@]12CCC(=O)C=C1[C@@H]1C[C@@H]1[C@H]1[C@@H]3[C@@H]4C[C@@H]4[C@@]4(CCC(=O)O4)[C@@]3(C)CC[C@@H]12`, in assay [1], the Potency is 21.1 µM (active). Further, the compound was classed as inactive in assay [2] and in assay [3]. For the same compound, the Potency entry (in assay [4]; with Aromatase (Homo sapiens)) was “inactive” in each case.

Consider `CCCCCCCCCCCCCCCCN`, for which the compound was called inactive in [2] and in assay [3]. The Potency entry (in [5]; in [6]; in assay [7]; in [8]; in [4]; with Aromatase (Homo sapiens)) was “inactive” throughout.

Consider `OCCCO`, for which the result in [2] and in assay [3] was inactive. The Potency entry (in assay [5]; in assay [6]; in [7]; in [4]; with Aromatase (Homo sapiens)) was “inactive” each time.

`C1=COCCC1`: the Potency entry (in assay [1]; in assay [6]; in [7]; in [8]; in [4]; with Aromatase (Homo sapiens)) was “inactive” in each case. Further, the outcome in assay [2] and in assay [3] was inactive.

As for `O=c1[nH]nc(-c2ccc([N+](=O)[O-])o2)o1`, the Potency entry (in [1]; in assay [6]; in [7]; with Aromatase (Homo sapiens)) was “inactive” each time. Moreover, the call in [2] and in assay [3] was inactive.

Turning to `CC[C@H](NC(C)C)[C@H](O)c1ccc(O)c2[nH]c(=O)ccc12`, the call in assay [2] and in assay [3] was inactive. Further, the Potency entry (in [6]; in assay [7]; in [4]; with Aromatase (Homo sapiens)) was “inactive” each time.

In the case of `CCCc1nc(C)c2c(=O)[nH]c(-c3cc(S(=O)(=O)N4CCN(CC)CC4)ccc3OCC)nn12`, in assay [3], the result was inactive. In addition, the Potency result (in [4]; with Aromatase (Homo sapiens)) was “inactive” in each case.

Consider `CCCCCCCCS`, for which, in [2], the outcome was inactive. The Potency result (in [6]; in assay [7]; in assay [4]; in the assay with Aromatase (Homo sapiens)) was “inactive” each time.
